Test [1] has as its system TRPC4 beta (transient receptor potential cation channel C4), mouse. The test can be described thus: activators of mouse TRPC4 channel, confirmation, cell-based, Fluo4 calcium, HEK293 TRPC4beta/mu-opioid, duplicates, 10 µM (AID 2426;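 active = fluorescence ratio normalized to control raised more than 50% in primary screen plus both repeat runs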;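 for activation: percent rise of integrated ratio over buffer wells lacking compound which define 0%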). As to conditions: Fluo4 calcium fluorescence, at 10 µM; stronger effect = higher value.
The test system of test [2] is transient receptor potential cation channel C4 beta (TRPC4), mouse. Nature of the test: activators of mouse TRPC4 channel, confirmation, cell-based, second round, Fluo4, HEK293 TRPC4beta/mu-opioid, 1 µM (AID 2461;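 active = primary screen active and over 50% activation in each of two duplicate runs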;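 for activation: 0% = wells without test compound as baseline of integrated fluorescence ratio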). The settings on record: Fluo4 calcium fluorescence, at 1 µM; stronger effect = higher value.
In test [3] the test system is TRPC4 (transient receptor potential cation channel C4 beta), mouse. Nature of the test: positive allosteric modulators of mouse TRPC4, confirmation, cell-based, second round, Fluo-4, HEK293 TRPC4beta/mu-opioid, 1 µM (AID 2554;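 active = primary screen hit whose fluorescence ratio, in both repeats, exceeds the weak agonist control mean by 3 SD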). The settings on record: DAMGO EC20, Fluo-4 calcium flux, at 1 µM; stronger effect = higher value. (In general: A change in cytosolic calcium serves as a functional read-out for many receptors and channels.)

The subject of test [4] is TRPC4 beta (transient receptor potential cation channel C4), mouse. Nature of the test: positive allosteric modulators of mouse TRPC4, confirmation, cell-based, Fluo-4, HEK293 TRPC4beta/mu-opioid (AID 2555;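 active = primary screen hit whose calcium fluorescence ratio, in both repeats, exceeds the weak agonist control mean by 3 SD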). As to conditions: DAMGO EC20, Fluo-4 calcium flux, at 10 µM; stronger effect = higher value.
The target in test [5] is Short transient receptor potential channel 4 (Mus musculus) (UniProt Q9QUQ5). The test can be described thus: inhibitors of mouse TRPC4 channel, confirmation, cell-based, Fluo4, HEK293 TRPC4beta/mu-opioid (AID 2636;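 active = calcium signal cut by more than 3 SD below the full-agonist control yet still positive, in both repeats and the earlier primary screen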). The settings on record: DAMGO, Fluo4 calcium flux, at 10 µM; stronger effect = higher value.
Test [6] has the same target. The test can be described thus: inhibitors of mouse TRPC4 channel, confirmation, cell-based, second round, Fluo4, HEK293 TRPC4beta/mu-opioid, 1 µM (AID 2637;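 active = calcium signal ratio cut to more than 3 SD under the fully stimulated control mean yet still positive, in both repeats and the primary screen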). As to conditions: Fluo4 calcium flux, DAMGO, at 1 µM; stronger effect = higher value.
The target is the same in test [7]. Nature of the test: TRPC4 positive allosteric modulators, dose response, cell-based, HEK293 TRPC4/mu-opioid, Fluo-4 calcium, EC20 DAMGO (AID 434941;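 active = earlier screen potentiator hit that boosts the TRPC4 ion channel at some dose, with a dose response; inactive = no potentiation, no dose response, or not a prior hit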;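 note: calcium entry triggered by an EC20 dose of DAMGO at the co-expressed mu-opioid receptor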).
Test [8] has the same target. The test can be described thus: mouse TRPC4 channel inhibitors, dose response, cell-based, HEK293 TRPC4/mu-opioid, Fluo-4 calcium (AID 434942;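 active = primary screen inhibitor hit that blocks the TRPC4 channel at some tested dose, yielding a dose curve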).
Test [9] addresses Short transient receptor potential channel 6 (Mus musculus) (UniProt Q61143). The test can be described thus: inhibition of mouse TRPC6 channel, confirmation, selectivity assay for TRPC4 inhibitor project, cell-based, HEK293, membrane potential dye, duplicate (AID 434948;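 active = active in primary screen and both duplicates, each dropping signal beyond three positive-control SD with fluorescence still positive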). The settings on record: HEK293 TRPC6, membrane potential dye fluorescence, at 10 µM, stimulated with maximal-effect acetylcholine; stronger effect = higher value.

For test [10] the target is unchanged. Nature of the test: activation of mouse TRPC6 channel, confirmation, selectivity assay for TRPC4 activator project, cell-based, HEK293, membrane potential dye, duplicate (AID 434950;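 active = membrane potential signal rise above negative control mean plus 3 SD in both duplicates, also active in the earlier TRPC4 screen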;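 for activation: 0% = buffer only wells and 100% = acetylcholine maximal-effect wells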). As to conditions: HEK293 TRPC6, membrane potential fluorescence, at 10 µM; stronger effect = higher value.
For test [11] the target is unchanged. Nature of the test: TRPC6 potentiation by TRPC4 potentiator hits, confirmation, selectivity assay for TRPC4 potentiator project, HEK293 cells, membrane potential dye, duplicate (AID 434952;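 active = compound raising the membrane signal above positive-control mean plus 3 SD in both repeats, and a primary screen hit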). As to conditions: HEK293 TRPC6, membrane potential dye fluorescence, at 10 µM, maximal acetylcholine added after compound; stronger effect = higher value.
The target in test [12] is Short transient receptor potential channel 4 (Mus musculus) (UniProt Q9QUQ5). The test can be described thus: calcium flux activators in TRPC4/5HT1a cells, counter-screen for TRPC4 activator project, cell-based, second counter screen, HEK293 TRPC4/5HT1a, Fluo-4 (AID 434977).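 For activation: plate controls were assay buffer for no effect and maximal serotonin response for full effect.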 As to conditions: Fluo-4 calcium flux, at 10 µM; stronger effect = higher value.
Test [13] can be described thus: calcium flux inhibitors in TRPC4/5HT1a cells, confirmation, counter-screen for TRPC4 inhibitor project, cell-based, second counter screen, HEK293 TRPC4/5HT1a, Fluo-4 (AID 434978;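 active = primary screen active whose calcium signal fell more than 3 SD beyond the full-serotonin control mean in both duplicate plates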;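 note: serotonin given first at submaximal then at maximal dose after compound preincubation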). The settings on record: Fluo-4 calcium flux, at 10 µM, serotonin added to trigger calcium flux; stronger effect = higher value.
In test [14] the test system is TRPC4 (mouse), co-expressed with 5HT1a in HEK293. The test can be described thus: calcium flux potentiators in TRPC4/5HT1a cells, confirmation, counter-screen for TRPC4 potentiator project, cell-based, second counter screen, HEK293 TRPC4/5HT1a, Fluo-4 (AID 434979;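 active = signal rise over 3 SD above mean of control wells given weak agonist, in both repeats and first screen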). The settings on record: Fluo-4 calcium flux, at 10 µM, serotonin added at its EC20 dose; stronger effect = higher value.

Test [15] can be described thus: calcium flux activation in mu-opioid HEK293 cells, confirmation, counter-screen for TRPC4 activator project, cell-based, HEK293 mu-opioid receptor line (AID 449723;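 active = hit in primary screen, with calcium signal over 5 SD above buffer well mean in both duplicates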;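 note: counter screen cells carry the mu-opioid receptor alone and lack TRPC4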). The settings on record: Fluo-4 calcium fluorescence, at 10 µM; stronger effect = higher value.
Test [16] can be described thus: calcium flux enhancement in mu-opioid HEK293 cells, confirmation, counter-screen for TRPC4 allosteric potentiator project, cell-based, HEK293 mu-opioid receptor line (AID 449724;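 active = calcium signal rise more than 3 SD above the low-dose agonist control mean, in both duplicate plates and the primary screen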;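 note: HEK293 cells carrying mu-opioid receptor only with no TRPC4 channel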). As to conditions: Fluo-4 calcium flux, at 10 µM, compound added before EC20 DAMGO stimulus; stronger effect = higher value.

Molecules are shown by their SMILES. For part of these data: Measured potencies and affinities stand elsewhere. Calls of active or inactive are those of the source.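 Rule for the calls, unless noted: active = calcium signal rise above buffer-control mean plus 5 SD in both duplicates, and also a hit in the primary screen; inactive = the rest.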

Short transient receptor potential channel 4 (Mus musculus), sequence (Q9QUQ5 whole entry, looked up): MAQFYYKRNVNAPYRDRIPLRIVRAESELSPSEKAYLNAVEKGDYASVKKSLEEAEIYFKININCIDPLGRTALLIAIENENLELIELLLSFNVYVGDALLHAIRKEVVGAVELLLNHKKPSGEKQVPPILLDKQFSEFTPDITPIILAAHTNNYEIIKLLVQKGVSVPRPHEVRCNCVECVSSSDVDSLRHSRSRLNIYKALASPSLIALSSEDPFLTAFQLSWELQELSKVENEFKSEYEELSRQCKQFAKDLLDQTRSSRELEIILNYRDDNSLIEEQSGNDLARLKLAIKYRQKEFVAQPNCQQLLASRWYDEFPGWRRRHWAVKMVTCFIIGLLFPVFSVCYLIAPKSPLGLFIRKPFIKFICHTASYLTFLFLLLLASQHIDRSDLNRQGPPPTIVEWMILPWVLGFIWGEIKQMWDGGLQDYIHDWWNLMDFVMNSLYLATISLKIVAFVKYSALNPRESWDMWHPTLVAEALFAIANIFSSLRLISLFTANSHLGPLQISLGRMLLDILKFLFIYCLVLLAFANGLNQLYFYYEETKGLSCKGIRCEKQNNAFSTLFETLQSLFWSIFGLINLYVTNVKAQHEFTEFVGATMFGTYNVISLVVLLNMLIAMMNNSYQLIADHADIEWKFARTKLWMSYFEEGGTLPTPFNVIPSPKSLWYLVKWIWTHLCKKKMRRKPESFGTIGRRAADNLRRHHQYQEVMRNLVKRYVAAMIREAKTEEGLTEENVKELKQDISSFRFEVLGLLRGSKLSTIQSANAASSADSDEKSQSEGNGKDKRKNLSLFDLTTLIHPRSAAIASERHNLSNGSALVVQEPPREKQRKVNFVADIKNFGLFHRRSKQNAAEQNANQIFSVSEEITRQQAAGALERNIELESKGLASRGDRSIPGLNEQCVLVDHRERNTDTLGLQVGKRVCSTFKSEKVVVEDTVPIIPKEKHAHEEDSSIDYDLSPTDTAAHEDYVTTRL
Short transient receptor potential channel 6 (Mus musculus), sequence (Q61143 whole entry, looked up): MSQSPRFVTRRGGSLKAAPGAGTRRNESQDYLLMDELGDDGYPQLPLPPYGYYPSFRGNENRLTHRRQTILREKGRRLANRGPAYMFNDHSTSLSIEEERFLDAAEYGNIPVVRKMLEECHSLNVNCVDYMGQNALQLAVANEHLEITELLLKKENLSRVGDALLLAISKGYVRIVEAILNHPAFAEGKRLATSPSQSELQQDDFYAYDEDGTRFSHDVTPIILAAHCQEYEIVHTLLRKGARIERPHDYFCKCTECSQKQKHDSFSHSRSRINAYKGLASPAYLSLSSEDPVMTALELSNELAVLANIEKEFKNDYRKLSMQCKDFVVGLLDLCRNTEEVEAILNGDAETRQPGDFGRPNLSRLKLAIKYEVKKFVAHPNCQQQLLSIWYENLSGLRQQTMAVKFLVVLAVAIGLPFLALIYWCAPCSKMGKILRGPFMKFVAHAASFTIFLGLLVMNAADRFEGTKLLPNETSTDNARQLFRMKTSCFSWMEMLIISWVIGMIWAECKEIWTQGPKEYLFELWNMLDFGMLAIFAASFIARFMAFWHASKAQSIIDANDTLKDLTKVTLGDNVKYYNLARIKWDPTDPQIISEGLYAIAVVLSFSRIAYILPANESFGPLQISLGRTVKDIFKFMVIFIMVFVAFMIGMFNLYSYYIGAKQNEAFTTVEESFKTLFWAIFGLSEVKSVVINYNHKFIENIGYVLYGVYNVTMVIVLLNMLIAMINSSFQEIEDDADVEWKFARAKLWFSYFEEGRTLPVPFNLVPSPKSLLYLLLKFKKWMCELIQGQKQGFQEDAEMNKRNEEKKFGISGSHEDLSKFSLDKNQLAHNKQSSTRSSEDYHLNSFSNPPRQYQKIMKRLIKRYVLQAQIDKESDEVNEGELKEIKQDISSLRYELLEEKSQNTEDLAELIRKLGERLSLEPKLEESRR

In the case of `CCC(=O)N1CCc2cc(Br)cc(S(=O)(=O)NCCCN(C)Cc3ccccc3)c21`, the activation in test [1] was 116% (active); in test [2], 65% (active); in test [10], 55% (active); in test [12], 33.1% (active). For the same molecule, the result in [3], in test [4], in test [5], in [6], in test [7] and in test [8] was inactive. For the same molecule, the molecule was called inactive in test [9], in [11], in test [13], in test [15] and in [16]. In addition, in test [14], the potentiation is 26.2% (active).

With `Cc1ccc(-c2nn(-c3cccc(F)c3)cc2CNCc2cccnc2)o1`, the activation in [1] is 100% (active). Further, the outcome in [2], in test [3], in test [4], in test [5], in test [6] and in test [7] was inactive. The outcome in [8], in [9], in test [10], in test [11], in test [12] and in [13] was inactive. In addition, the result in test [14], in test [15] and in test [16] was inactive.

`Cn1c2ccccc2c(=O)c2c(=O)n(C3CCCCC3)c(-c3ccco3)nc21`: the outcome in test [1], in [2], in test [3], in test [4], in test [5] and in test [6] was inactive. The result in test [7], in test [8], in test [9], in test [10], in test [11] and in test [12] was inactive. The outcome in test [13], in test [14] and in [16] was inactive. Moreover, the activation in test [15] was 68.6% (active).

For `Cc1cc(OCCn2ccnc2)cc(C)c1Cl`, the activation in test [1] was 146% (active); in [10] it was 42% (active); in test [12], 34.8% (active). Further, the result in test [2], in [3], in [4], in [5], in [6] and in test [7] was inactive. Besides, the outcome in [8], in test [9], in [11], in test [13], in test [14] and in test [15] was inactive. In addition, in test [16], the result was inactive.

Regarding `Cc1ccccc1N1CC(O)(c2ccccc2)[N+]2=C1SCC2` (stereo not given), the activation in [1] is 73% (active); in test [10], 39% (active). In addition, the outcome in test [2], in test [3], in [4], in test [5], in [6] and in [7] was inactive. The outcome in test [8], in [9], in test [11], in test [12], in test [13] and in [14] was inactive. Moreover, the result in test [15] and in [16] was inactive.

Consider `Fc1ccc(-c2nn(-c3ccccc3)cc2CNCc2ccccc2)cc1`, for which the result in test [1], in [2], in [3], in test [4], in [5] and in test [6] was inactive. Besides, the result in test [7], in [8], in [9], in test [10], in [11] and in [12] was inactive. For the same molecule, the outcome in test [13], in test [14], in [15] and in [16] was inactive.

With `COc1ccc(C(CNC(=O)c2cccc(Br)c2)N2CCCC2)cc1` (stereo not given), the result in [1], in [2], in [3], in test [4], in [5] and in test [6] was inactive. Besides, the result in test [7], in test [8], in [9], in test [11], in [12] and in [13] was inactive. Besides, the outcome in test [14], in [15] and in test [16] was inactive. Also, the activation in test [10] is 61.5% (active).

Consider `CCOC(=O)C1(Cc2ccccc2)CCN(Cc2cccn2-c2cccnc2)CC1`, for which the activation is 55% (active) in test [1] and 89% (active) in [10]. Also, the outcome in [2], in [3], in [4], in test [5], in test [6] and in [7] was inactive. For the same molecule, the result in test [8], in test [9], in [11], in [12], in test [13] and in [14] was inactive. Besides, the outcome in [15] and in test [16] was inactive.

`O=C(NCCc1ccccn1)c1ccc(COc2ccccc2)o1`: the result in [1], in test [2], in [3], in test [4], in test [5] and in [6] was inactive. In addition, the outcome in test [7], in test [8], in [9], in [11], in [13] and in [14] was inactive. The result in test [15] and in test [16] was inactive. Further, the figures for the activation in test [10] and in [12] were 35% (active) and 58.4% (active), respectively.

Consider `NCCCNC(=O)c1cc2ccccc2[nH]1`, for which the activation in test [1] was 220% (active); in [12] it was 6.83% (active). Besides, the result in test [2], in test [3], in test [4], in test [5], in test [6] and in test [7] was inactive. The result in test [8], in [9], in test [10], in [11], in test [13] and in test [14] was inactive. For the same molecule, the result in [15] and in test [16] was inactive.

For the molecule `COc1c(C)cc(C(=O)C2CCCN(Cc3cccc4nccnc34)C2)cc1C` (stereo not given), the activation in test [1] was 108% (active); in test [10], 24% (active); in test [12], 37.7% (active). The outcome in test [2], in test [3], in [4], in test [5], in [6] and in [7] was inactive. The result in [8], in test [9], in test [11], in test [13], in test [14] and in [15] was inactive. In test [16], the outcome was inactive.

On to `Cc1ccc2nc(N(CCCN(C)C)C(=O)c3ccc(S(=O)(=O)N4CCc5ccccc5C4)cc3)sc2c1`, for which the activation is 242% (active) in test [1], 75% (active) in test [2] and 7.33% (active) in test [12]. In addition, the outcome in test [3], in [4], in test [5], in test [6], in test [7] and in test [8] was inactive. Also, the call in test [9], in test [10], in [11], in [13], in test [14] and in test [15] was inactive. Further, in [16], the outcome was inactive.

In the case of `Cc1cccc(NC(=S)NCC(c2ccccc2)N(C)C)c1` (stereo not given), the activation in test [1] was 176% (active); in test [2], 152% (active); in test [10] it was 39.5% (active). Also, the outcome in [3], in test [4], in [5], in test [6], in test [7] and in test [8] was inactive. Moreover, the outcome in [9], in test [11], in test [12], in [13], in test [14] and in test [15] was inactive. Besides, in test [16], the result was inactive.

For `CN(C)C(CNC(=O)c1cccc(S(=O)(=O)N(C)C)c1)c1ccccc1` (stereo not given), the results for the activation in test [1] and in test [10] were 84% (active) and 39.5% (active), respectively. The result in test [2], in [3], in test [4], in [5], in test [6] and in [7] was inactive. For the same molecule, the result in test [8], in [9], in test [11], in test [12], in [13] and in test [14] was inactive. Also, the result in test [15] and in test [16] was inactive.

As for `CSc1ccc(C(=O)NCC(c2ccco2)N(C)C)cc1[N+](=O)[O-]` (stereo not given), the values for the activation in test [1], in test [2] and in test [12] were 341% (active), 228% (active) and 45.6% (active), respectively. Further, the outcome in [3], in test [4], in [5], in test [6], in [7] and in [8] was inactive. In addition, the molecule was called inactive in test [9], in test [10], in test [11], in [13], in [14] and in test [15]. In addition, the result in [16] was inactive.

The record behind these values is PubChem BioAssay.
